In PubChem BioAssay:
Activity calls are given as the source filed them.

Tests used:
[1] = E. coli DRC41 culture turbidity changes, primary screen, E. coli filamentation inducer project, strain DRC41, OD650, 48 h (AID 1152);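 note: E. coli MC1000 strain DRC41 lacking acrAB efflux pump and sulA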; conditions: E. coli DRC41 (acrAB sulA), higher = more signal, called active from +8 up or from −8 down
[2] = small-molecule binders of probe aLefty1, primary screen, biochemical, small-molecule microarray, 635/667 nm fluorescence (AID 1153); conditions: higher = more signal;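 note: score merges spot fluorescence with signal-to-noise ratio from the scanned slide images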
[3] = PSAC antagonists in infected red cells, primary screen, cell-based, P. falciparum Indochina, OD700, 1 h (AID 1154); conditions: P. falciparum Indochina infected RBC osmotic lysis, higher = more signal, called active from +8 up or from −8 down
[4] = PSAC antagonists in infected red cells, primary screen, cell-based, P. falciparum Indochina, OD700, 2 h (AID 1155);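 note: lysis reports solute entry through the parasite surface anion channel PSAC; channel blockers reduce lysis of infected cells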; conditions: P. falciparum Indochina infected erythrocytes, osmotic lysis OD700; higher = more signal, called active from +8 up or from −8 down
[5] = osmotic lysis modulators in infected erythrocytes, primary screen, PSAC antagonist project, cell-based, P. falciparum Indochina, OD700, 3 h (AID 1156); conditions: higher = more signal, called active from +8 up or from −8 down
[6] = PSAC antagonists in infected red cells, primary screen, cell-based, P. falciparum Indochina, OD700, 18 h (AID 1157); conditions: P. falciparum Indochina infected erythrocytes, osmotic lysis OD700, 18 h; higher = more signal, called active from +8 up or from −8 down
[7] = modulators of S6 phosphorylation in cells, primary screen, cell-based, A549, cytoblot, luminescence, serum-stimulated (AID 1158); conditions: A549 phospho-S6 cytoblot, 5 h, higher = more signal;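 note: serum-stimulated A549 lung adenocarcinoma cells; signal is phosphorylated S6 detected by cytoblot immunostaining with HRP secondary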
[8] = target: NADPH oxidase 2 (Homo sapiens) (UniProt P04839); assay: NOX2-dependent H2O2 signal modulators, primary screen, NOX inhibitor project, cell-based, HEK293-NOX2, PMA-stimulated, Amplex Red fluorescence (AID 1159); conditions: 45 min, higher = more signal, called active from +8 up or from −8 down; note: test concentration not given here
[9] = target: NADPH oxidase 4 (Homo sapiens) (UniProt Q9NPH5); assay: NOX4-dependent H2O2 signal modulators, primary screen, NOX inhibitor project, cell-based, HEK293-NOX4, tetracycline-induced, Amplex Red fluorescence (AID 1160); conditions: 45 min, higher = more signal, called active from +8 up or from −8 down
[10] = target: NADPH oxidase 5 (Homo sapiens) (UniProt Q96PH1); assay: NOX5-dependent H2O2 signal modulators, primary screen, NOX inhibitor project, cell-based, HEK293-NOX5, Amplex Red fluorescence (AID 1161); conditions: HEK293-NOX5, ionomycin, 45 min, higher = more signal
Sequence of NADPH oxidase 5 (Homo sapiens) (Q96PH1 whole entry, looked up): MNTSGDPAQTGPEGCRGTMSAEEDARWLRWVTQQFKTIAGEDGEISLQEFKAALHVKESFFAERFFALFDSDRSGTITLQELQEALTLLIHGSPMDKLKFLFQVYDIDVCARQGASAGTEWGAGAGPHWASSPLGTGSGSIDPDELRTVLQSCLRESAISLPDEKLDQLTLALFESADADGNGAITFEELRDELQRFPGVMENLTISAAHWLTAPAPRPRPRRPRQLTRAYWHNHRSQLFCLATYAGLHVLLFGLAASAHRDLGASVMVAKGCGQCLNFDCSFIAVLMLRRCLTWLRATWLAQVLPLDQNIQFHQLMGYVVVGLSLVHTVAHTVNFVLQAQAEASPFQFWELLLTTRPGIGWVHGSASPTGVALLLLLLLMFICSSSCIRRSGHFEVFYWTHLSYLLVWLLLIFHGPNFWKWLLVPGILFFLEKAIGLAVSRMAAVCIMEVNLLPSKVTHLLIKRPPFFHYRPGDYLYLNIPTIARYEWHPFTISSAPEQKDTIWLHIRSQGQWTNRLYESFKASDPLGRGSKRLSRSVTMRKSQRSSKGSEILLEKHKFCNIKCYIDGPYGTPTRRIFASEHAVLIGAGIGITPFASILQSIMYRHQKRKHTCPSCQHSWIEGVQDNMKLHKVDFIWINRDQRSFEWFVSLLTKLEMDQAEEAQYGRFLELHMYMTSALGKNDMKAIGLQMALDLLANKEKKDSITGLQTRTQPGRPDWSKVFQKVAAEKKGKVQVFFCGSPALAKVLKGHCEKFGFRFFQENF

Sequence of NADPH oxidase 2 (Homo sapiens) (P04839 whole entry, looked up): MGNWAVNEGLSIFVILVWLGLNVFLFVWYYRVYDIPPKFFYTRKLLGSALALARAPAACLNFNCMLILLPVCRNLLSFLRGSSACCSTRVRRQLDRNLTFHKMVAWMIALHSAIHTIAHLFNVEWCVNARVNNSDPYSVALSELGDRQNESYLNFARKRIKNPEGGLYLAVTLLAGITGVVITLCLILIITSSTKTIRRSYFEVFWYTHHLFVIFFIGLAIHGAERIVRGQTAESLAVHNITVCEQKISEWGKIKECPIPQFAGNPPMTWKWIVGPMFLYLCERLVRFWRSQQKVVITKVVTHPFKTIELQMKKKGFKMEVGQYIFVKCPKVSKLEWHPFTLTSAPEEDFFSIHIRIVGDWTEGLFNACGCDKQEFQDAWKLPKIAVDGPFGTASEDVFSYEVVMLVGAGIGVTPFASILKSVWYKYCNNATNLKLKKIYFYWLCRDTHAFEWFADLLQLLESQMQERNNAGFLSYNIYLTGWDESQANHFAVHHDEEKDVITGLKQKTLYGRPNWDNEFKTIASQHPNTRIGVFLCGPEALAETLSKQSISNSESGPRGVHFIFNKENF
Sequence of NADPH oxidase 4 (Homo sapiens) (Q9NPH5 whole entry, looked up): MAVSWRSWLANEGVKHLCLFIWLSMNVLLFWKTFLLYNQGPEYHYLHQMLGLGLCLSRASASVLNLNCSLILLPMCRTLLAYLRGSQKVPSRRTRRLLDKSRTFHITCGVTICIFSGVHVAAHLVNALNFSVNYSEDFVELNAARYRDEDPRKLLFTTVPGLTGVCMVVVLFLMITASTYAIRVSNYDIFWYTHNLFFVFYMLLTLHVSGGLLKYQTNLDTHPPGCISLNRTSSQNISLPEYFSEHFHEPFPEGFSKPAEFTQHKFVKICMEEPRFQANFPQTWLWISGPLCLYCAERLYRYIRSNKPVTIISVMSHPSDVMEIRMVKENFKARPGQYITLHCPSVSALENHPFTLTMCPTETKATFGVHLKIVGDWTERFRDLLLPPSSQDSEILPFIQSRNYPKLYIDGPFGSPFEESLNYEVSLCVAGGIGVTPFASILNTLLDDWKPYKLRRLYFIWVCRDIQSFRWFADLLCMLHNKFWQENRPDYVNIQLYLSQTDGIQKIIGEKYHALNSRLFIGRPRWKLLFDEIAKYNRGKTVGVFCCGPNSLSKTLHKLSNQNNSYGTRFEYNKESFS

Row | Structure (SMILES) | z-score [1] | composite z-score [2] | z-score [3] | z-score [4] | z-score [5] | z-score [6] | z-score [7] | z-score [8] | z-score [9] | z-score [10]
1 | COc1ccc(C#Cc2ccc3c(c2)[C@]2(C(=O)N3)[C@H](C(=O)NC[C@H](O)c3ccccc3)[C@H]3C(=O)O[C@H](c4ccccc4)[C@H](c4ccccc4)N3[C@@H]2c2ccccc2OCCO)cc1 | -0.13 (inactive) | 0.29 | 1.78 (inactive) | 1.95 (inactive) | -0.054 (inactive) | 1.41 (inactive) | -0.0009 | 1.53 (inactive) | 0.36 (inactive) | 0.24
2 | [N-]=[N+]=NCc1ccccc1C[C@]1(C(=O)NCCN2CCOCC2)N=C(c2ccc(OCCCO)cc2)O[C@H]1c1ccccc1N=[N+]=[N-] | 0.991 (inactive) | 0.586 | 34.3 (active) | 31.4 (active) | 2.82 (inactive) | 8.68 (active) | -0.176 | -1.69 (inactive) | 0.636 (inactive) | -0.368
3 | COc1ccccc1CN1C(=O)c2ccccc2[C@@H](C(=O)NCCN2CCOCC2)[C@@H]1c1ccc(CO)cc1 | -0.0157 (inactive) | -0.211 | 2.67 (inactive) | 0.0298 (inactive) | 1.56 (inactive) | 0.695 (inactive) | 0.513 | 1.26 (inactive) | -0.65 (inactive) | -2.47
4 | COc1ccc(C#Cc2ccc3c(c2)[C@]2(C(=O)N3)[C@H](c3ccc(O)cc3)N3[C@H](c4ccccc4)[C@H](c4ccccc4)OC(=O)[C@H]3[C@@H]2C(=O)NC[C@H](O)c2ccccc2)cc1 | 0.735 (inactive) | -0.021 | 1.1 (inactive) | 1.09 (inactive) | 0.541 (inactive) | 0.859 (inactive) | -0.193 | 1.91 (inactive) | -0.0599 (inactive) | 0.22
5 | C=CCNC(=O)[C@@H]1[C@H]2C(=O)O[C@H](c3ccccc3)[C@H](c3ccccc3)N2[C@H](c2ccc(OCCO)cc2)[C@@]12C(=O)Nc1ccccc12 | 1.52 (inactive) | 0.0235 | 5.12 (inactive) | 0.39 (inactive) | -0.844 (inactive) | 0.002 (inactive) | 4.16 | 1.38 (inactive) | 0.767 (inactive) | -0.355
6 | COC(=O)[C@@]1(Cc2ccccc2N=[N+]=[N-])COC(c2ccc(OCCCO)cc2)=N1 | -1.01 (inactive) | 0.933 | 24.3 (active) | 8.54 (active) | 3.35 (inactive) | 1.03 (inactive) | -0.317 | -1.38 (inactive) | -0.156 (inactive) | -1.63
7 | CC(=O)NCCCC[C@@H]1NC(=O)[C@H]2C[C@@H](C(=O)NCCCCCC[N+](C)(C)C)[C@@H](c3cccc(OCCO)c3)N2C1=O | 1.52 (inactive) | 0.147 | 2.86 (inactive) | -1.48 (inactive) | 0.657 (inactive) | -2.25 (inactive) | 0.778 | -0.329 (inactive) | 0.383 (inactive) | -0.465
8 | CC(=CC1CCCCC1)[C@@H](NC(=O)c1ccc(C(F)(F)F)cc1)c1ccc(-c2ccccc2)cc1 | -2.14 (inactive) | 0.117 | 3.47 (inactive) | 1.03 (inactive) | 0.482 (inactive) | 0.813 (inactive) | 0.299 | -0.709 (inactive) | -0.683 (inactive) | 0.0858
9 | C=C(COC)C(=O)CC[C@H](OC(C)=O)c1cccc(OCCO)c1 | 0.527 (inactive) | -0.393 | 4.14 (inactive) | -1.22 (inactive) | 1.88 (inactive) | -1.48 (inactive) | 2.19 | -1.66 (inactive) | -0.724 (inactive) | -1.46
10 | CCOC(=O)C[C@H]1[C@H](OC(=O)c2ccc(C(=O)c3ccccc3)cc2)[C@@H](NC(=O)C2CCCCC2)c2cc(OCCCO)ccc2N1C(=O)c1ccccc1 | -1.01 (inactive) | 0.315 | 1.31 (inactive) | -0.889 (inactive) | -0.562 (inactive) | -0.23 (inactive) | -0.0118 | 0.469 (inactive) | 1.26 (inactive) | 1.77
11 | O=C1C2C=CC(C(O)c3cccs3)N(Nc3ccccc3F)C2C(=O)N1c1ccccc1 (stereo not given) | 0.386 (inactive) | 0.248 | 1.35 (inactive) | -0.506 (inactive) | -1.27 (inactive) | -1.23 (inactive) | 0.224 | -0.932 (inactive) | -3.7 (inactive) | -1.78
12 | C=CCC(OC(C)=O)[C@@H]1[C@@H](N(Cc2cccc3ccccc23)C(=O)c2cccc3ccccc23)c2cc(OCCCO)ccc2N1C(=O)c1ccc2ccccc2n1 (stereo not given in full) | -0.773 (inactive) | 0.0622 | 1.1 (inactive) | 0.613 (inactive) | -0.249 (inactive) | 0.532 (inactive) | 0.443 | -0.62 (inactive) | -0.419 (inactive) | -2.42
13 | COc1ccc(CCN2C(=O)[C@@]3(Cc4ccccc42)c2ccccc2C(=O)N(Cc2ccccc2Cl)[C@H]3c2ccc(CO)cc2)cc1 | 0.641 (inactive) | 0.0844 | 2.59 (inactive) | 0.346 (inactive) | 0.679 (inactive) | 0.425 (inactive) | 0.306 | 1.3 (inactive) | -1.49 (inactive) | 1.28
14 | COc1ccc(NN2C(C(O)c3ccc(OC)c(OCc4ccccc4)c3)C=CC3C(=O)N(C4CCCCC4)C(=O)C32)cc1 (stereo not given) | 0.678 (inactive) | 0.32 | 4.41 (inactive) | 1.38 (inactive) | 0.31 (inactive) | 1 (inactive) | 0.0173 | -0.195 (inactive) | -1.96 (inactive) | -0.604
15 | CN1C=C(C(=O)OCCS(C)(=O)=O)C(C(=O)OCCS(C)(=O)=O)=CC(CCCO)=CC1C1CC1 (stereo not given) | 1.07 (inactive) | 0.026 | 1.43 (inactive) | 0.63 (inactive) | 0.483 (inactive) | 0.16 (inactive) | 0.471 | -2.51 (inactive) | -1.07 (inactive) | -1.38
16 | O=C1OCC=C[C@H]2OC34C=CCN(c5ccc6ccccc6c5)C(=O)[C@H]3N(CCCO)C(=O)[C@@H]4[C@@H]12 (stereo not given in full) | 0.392 (inactive) | 0.251 | 0.638 (inactive) | -0.0892 (inactive) | 0.572 (inactive) | -1.56 (inactive) | 1.28 | 1.09 (inactive) | -0.0483 (inactive) | 0.904
17 | CO[C@H]1O[C@H](CO)[C@@H](OC(=O)Nc2ccc3c(c2)OCO3)[C@H](OC(=O)Nc2ccccc2)[C@H]1OC(=O)Nc1ccccc1 | -0.495 (inactive) | 0.227 | 4.11 (inactive) | 0.777 (inactive) | 0.756 (inactive) | 0.421 (inactive) | 0.258 | -6.93 (inactive) | -0.649 (inactive) | -2.08
